For seven compounds, Potency and outcome results are on record in PubChem BioAssay (Tox21).

Experiment [1] is described as follows: qHTS assay to identify aromatase inhibitors - cell viability counter screen (AID 743084).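 Note: cells stimulated with testosterone during compound exposure; nearly all actives have a fitted effect of over 55% in size.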 Note: potency is the fitted concentration of half-maximal effect. A general note: qHTS replaces the single test concentration by a dilution series.
The target in experiment [2] is Aryl hydrocarbon receptor (Homo sapiens) (UniProt P35869). Kind of experiment: qHTS assay to identify small molecule that activate the aryl hydrocarbon receptor (AhR) signaling pathway (AID 743085).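 Note: HG2L7.5c1 human HepG2 liver cells with stably integrated DRE-driven firefly reporter; series mostly up to about 70 µM; nearly all actives have a fitted effect of over 15% in size.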 In a few lines: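 24 h compound exposure, 37C, HepG2-derived HG2L7.5c1 cells with DRE-responsive luciferase. Readouts: fluorescence viability, then luminescence at room temperature after 30 min.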

A short description of experiment [3]: qHTS assay to identify small molecule that activate the aryl hydrocarbon receptor (AhR) signaling pathway - cell viability counter screen (AID 743086). Note: nearly all actives have a fitted effect of over 45% in size. Note: potency is the fitted concentration of half-maximal effect. In a few lines:
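HepG2-AhR-luc (HG2L7.5c1) cells, 4000/well, treated 24 h at 37 C with compound; viability measured as CellTiter-Fluor fluorescence after 30 min in the same wells as the luciferase read.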

For experiment [4], the target named is Peroxisome proliferator-activated receptor gamma (Homo sapiens) (UniProt P37231). The experiment in a line: qHTS assay to identify small molecule agonists of the peroxisome proliferator-activated receptor gamma (PPARg) signaling pathway (AID 743094; active = well fitted activation curve with a large enough effect in the signal ratio in the repeat runs, not every such curve was filed as active; the % refers to the signal ratio). In a few lines:
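Following 5 h plating at 37C, PPARg-bla HEK293H cells receive compound or DMSO for 17 h; fluorescence intensity is recorded after LiveBLAzer B/G loading for 1 h at room temperature.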

For experiment [5] the target is unchanged. The experiment in a line: qHTS assay to identify small molecule antagonists of the peroxisome proliferator-activated receptor gamma (PPARg) signaling pathway (AID 743191; calls by dose curve; note: series mostly up to about 63 µM; nearly all actives have a fitted effect of over 30% in size). In a few lines: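 GeneBLAzer PPARg UAS-bla HEK293H cells, 5 h post-plating, exposed to compounds 17 h at 37C. LiveBLAzer B/G FRET substrate added for 1 h at room temperature; beta-lactamase reporter read by fluorescence intensity.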

Experiment [6] in a line: qHTS assay to identify small molecule antagonists of the peroxisome proliferator-activated receptor gamma (PPARg) signaling pathway - cell viability counter screen (AID 743194). Note: nearly all actives have a fitted effect of over 55% in size. Note: potency is the fitted concentration of half-maximal effect. In a few lines:
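Cytotoxicity counter screen in PPARg-bla HEK293H cells, same wells as reporter assay. Compounds plus 50 nM rosiglitazone (final) for 17 h at 37 C, then viability read by CellTiter-Glo luminescence.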

Experiment [7] in a line: qHTS assay for small molecule agonists of the antioxidant response element (ARE) signaling pathway - cell viability counter screen (AID 743203; calls by dose curve; note: nearly all actives have a fitted effect of over 55% in size; note: potency is the fitted concentration of half-maximal effect). In a few lines:
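Compounds in DMSO were pinned onto ARE-bla HepG2 cells plated 5 hrs earlier at 2,000 cells/well. Sixteen hours later at 37C/5% CO2, CellTiter-Glo was added and luminescence measured after 30 min at room temperature.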

Experiment [8] can be described thus: qHTS assay for small molecule activators of the heat shock response signaling pathway - cell viability counter screen (AID 743209). Note: nearly all actives have a fitted effect of over 50% in size. In a few lines:
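Counter screen for cytotoxicity in HeLa HSE-bla reporter cells. Treatment was 5 h at 37 C; viability was detected by luminescent ATP assay (CellTiter-Glo) in the same wells as the beta-lactamase read.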

A short description of experiment [9]: qHTS assay for small molecule activators of the heat shock response signaling pathway (AID 743210; active = well fitted activation curve with a large enough effect in the signal ratio in the repeat runs, with a control signal flat, not every such curve was filed as active; the % refers to the signal ratio;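 note: HeLa cells with beta-lactamase reporter driven by heat shock elements; series mostly up to about 63 µM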). In a few lines:
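Quantitative high-throughput format using an engineered HeLa line in which heat shock response elements drive beta-lactamase; after 5 h with compound, cells received a B/G FRET substrate and fluorescence was read.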

Experiment [10] is described as follows: qHTS assay to identify small molecule agonists of the peroxisome proliferator-activated receptor delta (PPARd) signaling pathway - cell viability counter screen (AID 743211). Note: nearly all actives have a fitted effect of over 55% in size. Note: potency is the fitted concentration of half-maximal effect. In a few lines: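 Luminescent ATP viability assay (CellTiter-Glo, 30 min RT) in UAS-bla HEK293H cells carrying the PPAR delta reporter construct, 3000 cells/well, after a 17 h compound treatment at 37 C.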

The target in experiment [11] is Peroxisome proliferator-activated receptor delta (Homo sapiens) (UniProt Q03181). Kind of experiment: qHTS assay to identify small molecule agonists of the peroxisome proliferator-activated receptor delta (PPARd) signaling pathway (AID 743212; calls by dose curve). In a few lines: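 Quantitative high-throughput agonist screen in a HEK293H beta-lactamase reporter line under UAS control. Compounds in DMSO, at 37 C. Fluorescence read after 2 h with FRET substrate at room temperature.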

Experiment [12] can be described thus: qHTS assay to identify small molecule antagonists of the peroxisome proliferator-activated receptor delta (PPARd) signaling pathway - cell viability counter screen (AID 743213). Note: nearly all actives have a fitted effect of over 50% in size. Note: potency is the fitted concentration of half-maximal effect. In a few lines: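 In this counter screen, HEK293H cells carrying a UAS-beta-lactamase reporter are co-treated with test compounds and 300 nM L165041 (final) for 17 h at 37 C; cell viability is quantified by CellTiter-Glo luminescence.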

Experiment [13] concerns the target Peroxisome proliferator-activated receptor delta (Homo sapiens) (UniProt Q03181). Kind of experiment: qHTS assay to identify small molecule antagonists of the peroxisome proliferator-activated receptor delta (PPARd) signaling pathway (AID 743215; active = well fitted inhibition curve with a large enough effect in the signal ratio in the repeat runs, not every such curve was filed as active; the % refers to the signal ratio;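 note: cells stimulated with agonist L165041 at 300 nM final during compound exposure; series mostly up to about 62 µM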). In a few lines:
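With L165041 present at 300 nM final, compounds were incubated 17 h at 37 C on PPARd UAS-bla HEK293H cells. A FRET-based beta-lactamase substrate was then applied for 2 h at room temperature and fluorescence intensity recorded.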

Experiment [14] is described as follows: qHTS assay to identify small molecule antagonists of the farnesoid-X-receptor (FXR) signaling pathway - cell viability counter screen (AID 743221; active = well fitted cell-killing curve with a large enough effect in the repeat runs, not every such curve was filed as active; note: nearly all actives have a fitted effect of over 50% in size; note: potency is the fitted concentration of half-maximal effect). In a few lines: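 In GeneBLAzer FXR-UAS-bla HEK 293T cells stimulated with 50 uM chenodeoxycholic acid (final), compounds acted for 16 h at 37 C. Viability was assessed afterwards by CellTiter-Glo luminescence.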

Experiment [15] addresses Vitamin D3 receptor (Homo sapiens) (UniProt P11473). The experiment in a line: qHTS assay to identify small molecule antagonists of the vitamin D receptor (VDR) signaling pathway (AID 743223; active = well fitted inhibition curve with a large enough effect in the signal ratio in the repeat runs, not every such curve was filed as active; the % refers to the signal ratio). In a few lines: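 Agonist 1alpha,25-dihydroxyvitamin D3 (3 nM in well) was added with each compound to VDR-bla cells preincubated 4 h. Cells stood 16 h at 37C, then FRET substrate 2 h at room temperature; fluorescence intensity recorded.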

Experiment [16] in a line: qHTS assay for small molecule agonists of the antioxidant response element (ARE) signaling pathway (AID 743202; active = well fitted activation curve with a large enough effect in the signal ratio in the repeat runs, not every such curve was filed as active; the % refers to the signal ratio). In a few lines: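 Agonist mode reporter screen: HepG2 cells with ARE-controlled beta-lactamase are incubated with test compounds for 16 h at 37 C, and beta-lactamase activity is measured as fluorescence of cleaved B/G FRET substrate.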
Experiment [17] can be described thus: qHTS assay to identify small molecule agonists of the farnesoid-X-receptor (FXR) signaling pathway - cell viability counter screen (AID 743218). Note: nearly all actives have a fitted effect of over 45% in size. Note: potency is the fitted concentration of half-maximal effect. In a few lines: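 After 16 h at 37 C with test compounds, FXR-bla HEK 293T cells were given LiveBLAzer B/G substrate for 2 h at RT and then CellTiter-Glo; luminescence was taken after 30 min.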
Experiment [18] has as its target Vitamin D3 receptor (Homo sapiens) (UniProt P11473). The experiment in a line: qHTS assay to identify small molecule agonists of the vitamin D receptor (VDR) signaling pathway (AID 743222; calls by dose curve). In a few lines:
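VDR-bla cells were seeded, left 4 h, treated with compounds in DMSO for 16 h, incubated 2 h at RT with B/G FRET substrate, and read for fluorescence.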

Records with an inconclusive call do not appear. Calls of active or inactive are those of the source. Unless noted, calls come from the whole dose curve; as a rule, active = well fitted curve in the direction sought with a large enough effect in the repeat runs; inconclusive = weak or mixed curves; inactive = no such curve, though single readings can be large; an effect the other way counts as inactive or inconclusive.

Peroxisome proliferator-activated receptor gamma (Homo sapiens), sequence (P37231 whole entry, looked up): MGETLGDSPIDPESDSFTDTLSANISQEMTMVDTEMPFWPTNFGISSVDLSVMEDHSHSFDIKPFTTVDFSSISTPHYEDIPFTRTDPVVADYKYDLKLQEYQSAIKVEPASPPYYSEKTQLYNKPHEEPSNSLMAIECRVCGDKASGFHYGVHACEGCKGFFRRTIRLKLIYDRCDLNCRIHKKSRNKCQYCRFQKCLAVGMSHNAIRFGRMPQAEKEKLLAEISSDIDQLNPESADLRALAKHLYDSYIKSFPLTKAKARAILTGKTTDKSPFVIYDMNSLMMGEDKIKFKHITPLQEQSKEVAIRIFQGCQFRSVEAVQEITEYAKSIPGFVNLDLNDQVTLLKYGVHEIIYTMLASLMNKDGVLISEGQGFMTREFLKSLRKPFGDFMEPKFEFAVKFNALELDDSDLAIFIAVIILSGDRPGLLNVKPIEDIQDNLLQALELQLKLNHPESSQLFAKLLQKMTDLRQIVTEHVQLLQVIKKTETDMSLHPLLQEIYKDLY
Peroxisome proliferator-activated receptor delta (Homo sapiens), sequence (Q03181 whole entry, looked up): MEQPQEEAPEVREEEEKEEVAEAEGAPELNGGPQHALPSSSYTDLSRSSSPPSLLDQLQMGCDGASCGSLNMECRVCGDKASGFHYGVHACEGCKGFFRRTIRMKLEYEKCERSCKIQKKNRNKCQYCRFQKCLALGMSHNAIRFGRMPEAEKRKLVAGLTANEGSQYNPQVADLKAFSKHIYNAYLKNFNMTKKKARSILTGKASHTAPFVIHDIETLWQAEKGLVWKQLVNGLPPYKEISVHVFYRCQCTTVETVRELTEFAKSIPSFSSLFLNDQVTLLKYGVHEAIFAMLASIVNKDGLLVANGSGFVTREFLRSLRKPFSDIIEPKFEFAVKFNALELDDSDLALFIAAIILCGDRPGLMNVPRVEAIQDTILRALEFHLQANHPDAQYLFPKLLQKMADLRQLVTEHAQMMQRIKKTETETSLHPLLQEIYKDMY
Aryl hydrocarbon receptor (Homo sapiens), sequence (P35869 whole entry, looked up): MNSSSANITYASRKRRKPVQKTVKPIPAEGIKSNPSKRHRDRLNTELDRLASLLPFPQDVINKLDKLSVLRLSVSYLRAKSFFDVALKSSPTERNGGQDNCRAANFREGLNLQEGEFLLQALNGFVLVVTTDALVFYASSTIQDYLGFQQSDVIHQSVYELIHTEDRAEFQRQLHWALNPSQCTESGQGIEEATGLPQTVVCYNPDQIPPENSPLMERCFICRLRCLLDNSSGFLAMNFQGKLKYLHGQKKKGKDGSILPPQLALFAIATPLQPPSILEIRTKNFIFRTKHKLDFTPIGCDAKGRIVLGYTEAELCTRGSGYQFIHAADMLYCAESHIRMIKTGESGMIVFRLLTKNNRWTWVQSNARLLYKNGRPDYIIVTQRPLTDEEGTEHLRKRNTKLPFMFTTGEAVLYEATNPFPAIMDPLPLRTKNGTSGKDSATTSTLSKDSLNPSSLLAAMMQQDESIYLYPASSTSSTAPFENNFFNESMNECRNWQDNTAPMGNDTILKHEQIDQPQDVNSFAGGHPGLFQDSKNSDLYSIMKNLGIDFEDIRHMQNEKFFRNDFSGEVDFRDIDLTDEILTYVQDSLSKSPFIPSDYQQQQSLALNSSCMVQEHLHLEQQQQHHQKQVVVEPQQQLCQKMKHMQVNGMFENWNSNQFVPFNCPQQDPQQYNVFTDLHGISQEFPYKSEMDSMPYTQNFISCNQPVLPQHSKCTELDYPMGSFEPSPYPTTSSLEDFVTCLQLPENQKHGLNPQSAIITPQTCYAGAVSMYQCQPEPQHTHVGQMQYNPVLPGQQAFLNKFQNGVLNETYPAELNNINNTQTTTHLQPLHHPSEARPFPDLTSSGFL
Vitamin D3 receptor (Homo sapiens), sequence (P11473 whole entry, looked up): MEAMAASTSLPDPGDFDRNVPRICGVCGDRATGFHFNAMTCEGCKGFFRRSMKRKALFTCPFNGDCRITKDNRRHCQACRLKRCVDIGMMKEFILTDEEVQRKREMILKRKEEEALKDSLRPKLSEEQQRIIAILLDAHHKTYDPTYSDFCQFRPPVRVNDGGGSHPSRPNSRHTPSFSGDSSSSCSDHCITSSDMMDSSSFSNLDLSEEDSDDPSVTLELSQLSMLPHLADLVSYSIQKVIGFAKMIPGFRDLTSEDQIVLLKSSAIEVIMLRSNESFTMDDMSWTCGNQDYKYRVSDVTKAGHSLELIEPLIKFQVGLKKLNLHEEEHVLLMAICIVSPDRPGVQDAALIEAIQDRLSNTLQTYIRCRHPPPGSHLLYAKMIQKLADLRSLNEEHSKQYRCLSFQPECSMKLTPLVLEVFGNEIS

With `CC(=O)Oc1ccc(C2(c3ccc(OC(C)=O)cc3)C(=O)Nc3ccccc32)cc1`, the Potency result in [1], in experiment [2], in experiment [3], in experiment [4], in experiment [5] and in [6] was “inactive” each time. For the same compound, the Potency result in [7], in experiment [8], in experiment [9], in experiment [10], in experiment [12] and in [13] was “inactive” in each case. Moreover, the Potency entry in experiment [14] and in experiment [15] was “inactive” throughout. In addition, in [11], the call was inactive.
As for `Cc1cccc(Br)c1`, the Potency entry in experiment [1], in experiment [2], in experiment [3], in experiment [4], in [5] and in experiment [6] was “inactive” each time. Further, the Potency entry in [16], in [7], in experiment [8], in experiment [9], in [10] and in experiment [12] was “inactive” throughout. Also, the Potency entry in [13], in [17] and in experiment [14] was “inactive” throughout. In experiment [11], the compound was classed as inactive.
Regarding `c1ccc(Sc2ccccc2)cc1`, the Potency entry in experiment [1], in [2], in experiment [3], in [4], in [5] and in experiment [6] was “inactive” in each case. Besides, the Potency entry in [16], in experiment [7], in experiment [17], in [14], in [18] and in experiment [15] was “inactive” each time.
For the compound `O=C1NCCN1CCN1CCC(c2cn(-c3ccc(F)cc3)c3ccc(Cl)cc23)CC1`, the Potency in experiment [1] was 29.8 µM (active); in experiment [3] it was 23.7 µM (active); in [6] it was 29.8 µM (active); in experiment [7], 26.6 µM (active); in [10] it was 23.7 µM (active); in experiment [12] it was 23.7 µM (active). Moreover, the values for the Potency in experiment [17] and in experiment [14] were 23.7 µM (active) and 33.5 µM (active), respectively. Moreover, the Potency result in experiment [2], in [4] and in experiment [8] was “inactive” throughout.
On to `Cn1cnc2ncnc(N)c21`, for which the Potency result in [1], in experiment [2], in experiment [3], in [4], in experiment [6] and in [16] was “inactive” throughout. Moreover, the Potency entry in [7], in experiment [8], in experiment [9], in [10], in experiment [12] and in [13] was “inactive” each time. Also, the Potency entry in [17], in [14], in [18] and in experiment [15] was “inactive” throughout. Moreover, the result in experiment [11] was inactive.
With `CCN1CCN(c2cc(-c3ccc(F)cc3)c3c(n2)CCCCCC3)CC1`, the Potency entry in experiment [1], in experiment [2], in experiment [3], in experiment [4], in [5] and in [6] was “inactive” each time. The Potency result in experiment [7], in experiment [8], in experiment [9], in [12], in [13] and in experiment [17] was “inactive” each time. Also, the Potency entry in experiment [14], in experiment [18] and in experiment [15] was “inactive” each time.
Turning to `Cc1cn[nH]c1`, the Potency result in experiment [1], in experiment [2], in [3], in [4], in [5] and in experiment [6] was “inactive” in each case. For the same compound, the Potency result in experiment [16], in experiment [7], in [8], in experiment [9], in experiment [10] and in [12] was “inactive” in each case. For the same compound, the Potency entry in experiment [13], in [17] and in experiment [14] was “inactive” each time. In addition, in experiment [11], the call was inactive.
